High-throughput results from PubChem.
TSG101-PTAP inh: blocks PTAP/TSG101 interaction to inhibit HIV-1 budding; Fluorescence polarization, FITC-PTAP peptide / Tsg101 binding; Potency, µM (titrated, usually from 115 µM), actives largely listed as inhibitors; 340,000 tested, under 10 active; AID 493005; active = well fitted inhibition curve with a large enough effect in the main read-out, with a control signal flat, not every such curve was filed as active; inconclusive = small, poorly fitted or top-dose-only effect, or effect the other way, or a change in a side signal; inactive = no such curve, though single readings can be large or run the other way
Target sequence (Q99816 whole entry, looked up): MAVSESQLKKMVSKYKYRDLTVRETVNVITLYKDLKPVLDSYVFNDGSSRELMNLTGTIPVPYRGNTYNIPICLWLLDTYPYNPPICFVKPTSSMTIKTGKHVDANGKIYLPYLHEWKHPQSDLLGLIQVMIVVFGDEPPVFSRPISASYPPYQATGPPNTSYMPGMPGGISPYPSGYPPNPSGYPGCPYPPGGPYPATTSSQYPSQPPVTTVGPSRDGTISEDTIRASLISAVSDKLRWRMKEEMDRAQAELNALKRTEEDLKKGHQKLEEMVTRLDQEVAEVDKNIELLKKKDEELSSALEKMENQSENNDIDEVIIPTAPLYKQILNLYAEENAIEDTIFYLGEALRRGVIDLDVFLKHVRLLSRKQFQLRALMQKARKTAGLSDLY
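FP read-out: FITC-PTAP peptide, 50 nM final, binding Tsg101 binding domain, 10 uM final; 20 min, r.t.; 10 mM HEPES pH 7.5, 0.15 M NaCl, 0.01% Tween 20, 3 mM EDTA, 0.1 mM TCEP.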
KB-3-1 tox: kills parental KB-3-1 adenocarcinoma cells. KB-3-1 viability, CellTiter-Glo ATP luminescence, 72 h. Potency, µM (top dose mostly 46.1 µM), hits mostly cytotoxic. hit rate 1.4% among 400,000; note: nearly all actives have a fitted effect of over 60% in size
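KB-3-1 parental drug-naive adenocarcinoma cells in DMEM/10% FBS, incubated 72 h at 37 C with pin-transferred compounds across a concentration series. Viability by CellTiter-Glo luminescence; concentration-response curves fitted after normalization.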
SW480 rerep: DNA re-replication induction in SW480 cells; hit rate 1.8% among 340,000; AID 624297; Potency, µM (doses to about 46.1 µM), usual class: activators; SW480 DNA re-replication, Hoechst DNA content imaging, 48 h; note: nearly all actives have a fitted effect of over 55% in size
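SW480 cells exposed to compounds for 48 hr at 37 C, 5% CO2, then Hoechst-stained 40 min. Nuclear DNA content imaged by fluorescence scanning (405 nm excitation, 500-530 nm emission); re-replication scored as increased high-intensity nuclei.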
PINK1 expr mod: modulators of PINK1 expression | PINK1 immunofluorescence, high-content cytometry, 24 h | Potency, µM (series often up to 76.6 µM), usual class: activators | hit rate 0.2% among 410,000 | AID 624263; active = well fitted activation curve with a large enough effect; inconclusive = small, poorly fitted or top-dose-only effect; cell line not stated here; note: nearly all actives have a fitted effect of over 65% in size
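Measures PINK1 amount and localization on or inside mitochondria by immunofluorescence. Stable cells get compounds at 5 concentrations for 24 hours before fixation and staining; CCCP controls included.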
KB-V1 MDR tox: KB-V1 MDR subline cytotoxicity; KB-V1 MDR cells viability, CellTiter-Glo, 72 h; Potency, µM (titrated, usually from 46.1 µM), most hits filed as cytotoxic; hit rate 3.4% among 400,000; AID 1347076; note: nearly all actives have a fitted effect of over 60% in size
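KB-V1 MDR subline cells in DMEM (phenol-red free, 10% FBS) exposed to compounds in qHTS concentration series for 72 h at 37 degrees C. Viability read by CellTiter-Glo luminescence; concentration-effect curves fitted after normalization and correction.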
MCF10A rereplic: inducers of DNA re-replication in MCF 10A breast cells; MCF 10A DNA re-replication, Hoechst nuclear intensity, 48 h; AID 624296; hit rate 2.9% among 350,000; Potency, µM (titrated, usually from 46.1 µM), actives largely listed as activators; note: nearly all actives have a fitted effect of over 50% in size
Each line names hits and unclear results; the compound was inactive in the other large screens. A selection: hits, their analogues and other compounds. The true share with any hit is near 6.8%. Unless noted, calls come from the whole dose curve; as a rule, active = well fitted curve in the direction sought with a large enough effect; inconclusive = small, poorly fitted or top-dose-only effect, or another doubt; inactive = no such curve, though single readings can be large; an effect the other way counts as inactive or inconclusive.

Cc1ccc2c(CC(=O)N3CCOc4ccc(CN5C[C@@H](C)O[C@@H](C)C5)cc4C3)cc(=O)oc2c1	none (no result: TSG101-PTAP inh, KB-3-1 tox, SW480 rerep, KB-V1 MDR tox, MCF10A rereplic)
COc1ccc(C2C(=O)N(CCc3ccccc3)CC(=O)N2C2CCCCC2)cc1 (stereo not given)	KB-V1 MDR tox 3.7µM
Cc1ccc(C(C(=O)NC2CCCC2)N(C(=O)Cc2cccs2)c2ccc(C)c(C)c2)o1 (stereo not given)	SW480 rerep inconclusive, KB-V1 MDR tox 20.6µM (no result: PINK1 expr mod)
O=C(Nc1cc(F)ccc1F)N1CCC(CN2CCCC2)CC1	none (no result: TSG101-PTAP inh, KB-3-1 tox, SW480 rerep, KB-V1 MDR tox, MCF10A rereplic)
COc1nc(Nc2ccc(O)cc2)nc(OC(C(F)(F)F)C(F)(F)F)n1	KB-3-1 tox inconclusive
O=C(/C=C/c1cn(-c2ccccc2)nc1-c1cccnc1)N1CCCCC1	KB-V1 MDR tox inconclusive
CC(=C/C(=O)O)/C=C/c1ccc(Cl)o1	none
CCOC(=O)C1CCN(Cc2cc(Cl)c3ccccc3c2O)CC1	SW480 rerep inconclusive, MCF10A rereplic 18µM
FC(F)(F)c1ccc(N2CCN(c3ncnc4c3nnn4Cc3ccccc3)CC2)nc1	PINK1 expr mod 11.2µM, MCF10A rereplic inconclusive
COc1ccc(S(=O)(=O)N(Cc2cc3cc(C)ccc3[nH]c2=O)CC2CCCO2)cc1 (stereo not given)	KB-V1 MDR tox 7.3µM
CCOC(=O)c1cc2ccc3ccccc3c2oc1=O	SW480 rerep inconclusive, KB-V1 MDR tox inconclusive
Cc1ccc(-n2[nH]c3c4c(ccc3c2=O)C(=O)c2ccccc2C4=O)cc1	none
CSc1ccc(Cn2c(C)c(C(=O)NCCC#N)sc2=O)cc1	KB-3-1 tox inconclusive, KB-V1 MDR tox 14.6µM (no result: TSG101-PTAP inh, SW480 rerep, MCF10A rereplic)
Cc1ccccc1CN1CCCC(C(=O)Nc2ccc(-c3ccn[nH]3)cc2)C1 (stereo not given)	KB-3-1 tox inconclusive, SW480 rerep inconclusive, KB-V1 MDR tox 11.6µM, MCF10A rereplic inconclusive
CCN1CCN(C(c2cc3cccc(C)c3[nH]c2=O)c2nnnn2Cc2ccccc2)CC1 (stereo not given)	none
CCOC(=O)N1CCC(NC(=O)c2ccc3c(c2)N(Cc2ccccc2)C(=O)c2ccccc2S3(=O)=O)CC1	none (no result: TSG101-PTAP inh, KB-3-1 tox, SW480 rerep, KB-V1 MDR tox, MCF10A rereplic)
COc1cccc(Cn2c(CNC(=O)CCc3ccccc3)nc3cccnc32)c1	none (no result: TSG101-PTAP inh, KB-3-1 tox, SW480 rerep, KB-V1 MDR tox, MCF10A rereplic)
O=S(=O)(c1ccc2c(c1)OCCO2)N1CCC(c2nc3ccc(Cl)cc3[nH]2)CC1	KB-V1 MDR tox 2.91µM, MCF10A rereplic inconclusive (no result: TSG101-PTAP inh)
Cc1cc(=O)n2c(C(=O)Nc3ccc(C(=O)OC(C)C)cc3)c(C(=O)Nc3ccccc3)sc2n1	MCF10A rereplic 16.4µM
COc1ccc(C(=O)CC(=O)c2ccc(C(C)(C)C)cc2)cc1	KB-V1 MDR tox inconclusive, MCF10A rereplic inconclusive
O=C(COC(=O)c1ccccc1SCC(=O)N1CCCC1)Nc1ccccc1	none
CCNC1CCC(Nc2ccnc3cc(Cl)ccc23)CC1 (stereo not given)	KB-3-1 tox inconclusive, SW480 rerep inconclusive, KB-V1 MDR tox inconclusive
Cc1cc(C)nc(SCC(=O)NC2=NN=C(c3ccc(Br)cc3)CS2)n1	KB-3-1 tox inconclusive, SW480 rerep inconclusive, PINK1 expr mod inconclusive
N=c1c2c(-c3ccccc3)c(-c3ccccc3)oc2ncn1CCCN1CCOCC1	KB-3-1 tox inconclusive, SW480 rerep inconclusive, KB-V1 MDR tox 23.1µM, MCF10A rereplic 11.6µM
COc1ccccc1NC(=O)N1CCC(c2nc3cc(C)c(C)cc3[nH]2)CC1	KB-3-1 tox 1.6µM, SW480 rerep 5.8µM, KB-V1 MDR tox 9.2µM, MCF10A rereplic 3.7µM
COc1ccc(-c2nc3c(c(SCC(=O)Nc4ccccc4F)n2)Cc2cc(C)ccc2O3)cc1	none (no result: TSG101-PTAP inh, SW480 rerep, MCF10A rereplic)
O=C(N/N=C/c1ccc[nH]1)c1ccc(O)cc1	none
Clc1ccc(C[n+]2cc(-c3ccccc3)n3c2CCC3)cc1Cl	KB-3-1 tox inconclusive
Cc1ccc(C(=O)NCC(=O)NCC(c2cccs2)N(C)C)cc1C (stereo not given)	KB-V1 MDR tox 14.6µM
N#Cc1sc2nc(N3CCCCC3)c3c(c2c1N)CCCC3	KB-3-1 tox inconclusive, KB-V1 MDR tox 7.3µM, MCF10A rereplic inconclusive
COc1ccc(CCNC(=O)C2CCN(S(=O)(=O)N3CCC(C)CC3)CC2)cc1OC	KB-3-1 tox inconclusive, KB-V1 MDR tox 20.6µM
COc1ccc(C(=O)N2CCN(S(=O)(=O)c3ccc(Cl)cc3)CC2)cc1OC	KB-V1 MDR tox 15µM
Cc1ccc(S(=O)(=O)N2CCN(c3cc(-c4cccs4)nc4ccccc34)CC2)cc1	none (no result: TSG101-PTAP inh, SW480 rerep, MCF10A rereplic)
O=C(Nc1sc2c(c1CN1CCOCC1)CCC2)c1ccc(F)cc1	KB-V1 MDR tox 2.06µM
COC(=O)c1cc(NC(=O)c2ccc3c(c2)N(Cc2cccc(Cl)c2)C(=O)c2ccccc2S3=O)cc(C(=O)OC)c1 (stereo not given)	none (no result: TSG101-PTAP inh, SW480 rerep, MCF10A rereplic)
Cc1cccc(CN2CCCC(C(=O)Nc3ccc(-c4cscn4)cc3)C2)c1 (stereo not given)	KB-3-1 tox 16.4µM, SW480 rerep inconclusive, PINK1 expr mod inconclusive, KB-V1 MDR tox inconclusive (no result: TSG101-PTAP inh)
CC(C)(C)n1nc2c(c1NC(=O)COc1ccc(F)cc1)CS(=O)(=O)C2	none
